Assay [1] can be described thus: compound effects on lung adenocarcinoma cell viability – A549, calcein-AM fluorescence, 48 h, basal, profiling panel (AID 1162). Also: test concentration not given here. The following applies: higher = more signal.
Assay [2] is described as follows: compound effects on differentiated 3T3-L1 adipocyte viability – cell-based, 3T3-L1 adipocytes, calcein-AM fluorescence, 48 h, basal, profiling panel (AID 1163). Also: test concentration not given here. The note with it: 3T3-L1 adipocytes viability, higher = more signal.
Assay [3] is described as follows: compound effects on hepatocellular carcinoma cell viability – HepG2, calcein-AM fluorescence, 48 h, basal, profiling panel (AID 1164). Also: test concentration not given here. The note with it: higher = more signal.
A short description of assay [4]: compound effects on multiple myeloma cell viability – MM1S, calcein-AM fluorescence, 48 h, basal, profiling panel (AID 1165).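 Also: viability of MM1S multiple myeloma cells under basal unstimulated conditions; test concentration not given here.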 The following applies: higher = more signal.
A short description of assay [5]: calcein-AM signal in unstimulated myeloma cells – cell-based, calcein-AM fluorescence, 48 h, PK04 Diversity Set, profiling panel (AID 1166).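 Also: cells grown under basal conditions without added stimulus; test concentration not given here.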 The following applies: RPMI8226 myeloma viability, higher = more signal.
Assay [6] can be described thus: JC-1 mitochondrial signal, unstimulated HepG2 cells – cell-based, JC-1 fluorescence, 24 h, 100 nL compound, profiling panel (AID 1167). Also: test concentration not given here. The following applies: HepG2 mitochondrial potential, higher = more signal.
Assay [7] in a line: JC-1 mitochondrial signal, unstimulated adipocytes – cell-based, JC-1 fluorescence, 3T3-L1 adipocytes, 24 h, 100 nL compound, profiling panel (AID 1168). Also: test concentration not given here. The following applies: JC-1 mitochondrial fluorescence, higher = more signal, called active from +8 up or from −8 down.
A short description of assay [8]: JC-1 mitochondrial signal, unstimulated myeloma cells – cell-based, JC-1 fluorescence, RPMI8226, 24 h, 100 nL compound, profiling panel (AID 1169). Also: test concentration not given here. The following applies: JC-1 mitochondrial potential fluorescence, higher = more signal.
Assay [9] is described as follows: JC-1 mitochondrial signal, unstimulated MM1S myeloma – cell-based, JC-1 fluorescence, 24 h, 100 nL compound, profiling panel (AID 1170). Also: test concentration not given here. The following applies: MM1S mitochondrial potential, higher = more signal.
The nature of assay [10]: resazurin metabolic signal in A549 cells – cell-based, resazurin fluorescence, 24 h, PK04 Diversity Set, profiling panel (AID 1171). Also: test concentration not given here. The following applies: A549 viability, higher = more signal, called active from +8 up or from −8 down. On the technique in general: Resazurin is reduced to fluorescent resorufin, in cell work by metabolically active cells.
Assay [11] can be described thus: resazurin metabolic signal in HepG2 cells – cell-based, resazurin fluorescence, 24 h, PK04 Diversity Set, profiling panel (AID 1172). Also: test concentration not given here. The following applies: HepG2 viability, higher = more signal.
A short description of assay [12]: budding yeast growth changes without added modifier – OD600, strain BY4716, 24 h, basal condition, primary screen (AID 1173). The note with it: S. cerevisiae BY4716 growth, OD600, 24 h; higher = more signal, called active from +8 up or from −8 down.
Assay [13] is described as follows: viability profiling in MM1S myeloma cells – cell-based, resazurin fluorescence, basal, 24 h, PK04 Diversity Set, profiling panel (AID 1174). Also: test concentration not given here. The following applies: higher = more signal, called active from +8 up or from −8 down.
Assay [14] addresses Dihydroorotate dehydrogenase (quinone), mitochondrial (Plasmodium falciparum (isolate 3D7)) (UniProt Q08210). Description: inhibition of P. falciparum DHODH – biochemical, C-terminal His tag, absorbance 600 nm, primary screen (AID 1175).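 Also: recombinant parasite enzyme with a five histidine tag at its C terminus; test concentration not given here.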 The note with it: PfDHODH enzyme, DCIP absorbance 600 nm; higher = more signal, called active from +8 up or from −8 down.
Assay [15] in a line: inhibition of PAO1 biofilm formation – strain PAO1, LB-PBS medium, absorbance 600 nm, primary screen (AID 1176). Also: test concentration not given here. The note with it: P. aeruginosa PAO1 growth/biofilm, A600, 12 h; higher = more signal.
Assay [16] is described as follows: growth modulation of vineyard yeast isolate – strain RM11-1a, OD600, basal, 24 h, primary screen (AID 1177).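 Also: cultures grown under basal conditions with no added stressor; test concentration not given here.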 The following applies: S. cerevisiae RM11-1a growth, OD600, 24 h; higher = more signal, called active from +8 up or from −8 down.
Assay [17] can be described thus: growth of efflux-deficient E. coli DRC39 – strain DRC39, OD650, 24 h, E. coli filamentation inducers, primary screen (AID 1178).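 Also: growth measured as culture turbidity by optical density at 650 nm; test concentration not given here.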 The following applies: E. coli DRC39 acrAB, higher = more signal, called active from +8 up or from −8 down.
Assay [18] in a line: growth of efflux-deficient E. coli DRC39 – strain DRC39, OD650, 48 h, E. coli filamentation inducers, primary screen (AID 1179).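 Also: screen aims at cell division blockers that make cells filament.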 The note with it: E. coli DRC39 delta-acrAB growth, higher = more signal, called active from +8 up or from −8 down.
Assay [19] is described as follows: viability profiling in RPMI8226 myeloma cells – cell-based, resazurin fluorescence, basal, 24 h, PK04 Diversity Set, profiling panel (AID 1180).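 Also: RPMI8826 multiple myeloma cell line at 5000 cells per well; test concentration not given here.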 The note with it: higher = more signal.
For assay [20], the target named is E3 ubiquitin-protein ligase XIAP (Homo sapiens) (UniProt P98170). Description: small molecules binding XIAP protein – biophysical, small-molecule microarray, fluorescence 635 nm, primary screen (AID 1181).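 Also: score merges 667 nm emission and signal to noise over triplicate slides.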 The following applies: higher = more signal.
Sequence of E3 ubiquitin-protein ligase XIAP (Homo sapiens) (P98170 whole entry, looked up): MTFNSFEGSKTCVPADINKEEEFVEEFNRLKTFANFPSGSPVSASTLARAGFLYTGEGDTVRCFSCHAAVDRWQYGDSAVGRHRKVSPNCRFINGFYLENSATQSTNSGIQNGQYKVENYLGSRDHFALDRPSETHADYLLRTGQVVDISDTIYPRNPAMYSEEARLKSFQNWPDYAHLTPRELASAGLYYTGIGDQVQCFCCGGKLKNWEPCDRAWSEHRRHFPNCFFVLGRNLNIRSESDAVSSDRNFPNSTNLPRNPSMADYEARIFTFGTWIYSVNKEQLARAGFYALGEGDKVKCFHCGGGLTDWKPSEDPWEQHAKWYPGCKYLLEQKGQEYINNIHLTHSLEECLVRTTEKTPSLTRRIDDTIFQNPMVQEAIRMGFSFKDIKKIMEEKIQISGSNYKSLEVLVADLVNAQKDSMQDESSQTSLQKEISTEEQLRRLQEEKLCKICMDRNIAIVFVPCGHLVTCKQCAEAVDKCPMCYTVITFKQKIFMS

The source of these data is PubChem BioAssay.

Molecules are shown by their SMILES. Active and inactive are the calls of the source. Unless noted, no rule for the calls is given here.

Sequence of Dihydroorotate dehydrogenase (quinone), mitochondrial (Plasmodium falciparum (isolate 3D7)) (Q08210 whole entry, looked up): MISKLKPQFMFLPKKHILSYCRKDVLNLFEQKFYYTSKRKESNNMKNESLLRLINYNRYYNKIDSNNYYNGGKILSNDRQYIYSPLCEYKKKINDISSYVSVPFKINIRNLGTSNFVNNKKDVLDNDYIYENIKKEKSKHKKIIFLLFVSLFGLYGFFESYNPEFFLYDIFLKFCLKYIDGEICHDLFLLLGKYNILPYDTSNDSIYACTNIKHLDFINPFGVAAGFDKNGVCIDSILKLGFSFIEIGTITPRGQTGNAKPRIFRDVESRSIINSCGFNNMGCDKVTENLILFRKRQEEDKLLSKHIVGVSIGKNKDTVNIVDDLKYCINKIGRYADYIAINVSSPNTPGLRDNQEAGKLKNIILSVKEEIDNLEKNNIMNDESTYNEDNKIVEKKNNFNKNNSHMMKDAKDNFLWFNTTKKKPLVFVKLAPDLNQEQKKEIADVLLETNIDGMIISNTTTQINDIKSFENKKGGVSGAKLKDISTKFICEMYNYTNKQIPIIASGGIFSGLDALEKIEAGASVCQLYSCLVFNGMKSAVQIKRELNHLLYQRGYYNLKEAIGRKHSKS

On to `CCCCN1CC=CC23O[C@@H]4/C=C\CCC(C)OC(=O)C4[C@H]2C(=O)N(C(C)CO)[C@@H]3C1=O` (stereo not given in full), for which the z-score was -0.425 in assay [1]; -0.708 in assay [2]; 0.201 in assay [3]; 0.646 in assay [4]; -0.474 in [5]; -0.318 in assay [6]. Besides, the z-score in assay [7] is -0.382 (inactive); in [8], -0.726; in assay [9] it was -1.13; in assay [10] it was -0.016 (inactive); in assay [11] it was 0.0172; in assay [12], -0.0298 (inactive). Further, the z-score in assay [13] was -0.289 (inactive); in assay [15], 0.301 (inactive); in assay [16], 0.549 (inactive); in assay [17] it was 0.659 (inactive); in assay [18], 0.606 (inactive); in assay [19], -0.175. Also, the composite z-score was -0.216 (inactive) in assay [14] and 0.0785 in assay [20].

With `CCOC(=O)C[C@H]1[C@H](OC(=O)c2ccc(C(=O)c3ccccc3)cc2)[C@@H](NC(=O)c2ccc3ccccc3c2)c2cc(OCCCO)ccc2N1C(=O)c1ccc2ccccc2n1`, the z-score in assay [1] was 1.54; in assay [2], 0.0263; in assay [3] it was 0.664; in assay [4] it was 0.393; in assay [5], -0.693; in assay [6], 2.63. The z-score was 0.978 (inactive) in [7]; -0.0974 in [8]; 1.75 in assay [9]; 0.298 (inactive) in assay [10]; 0.213 in [11]; -0.628 (inactive) in assay [12]. In addition, the z-score is 0.64 (inactive) in assay [13]; -0.595 (inactive) in assay [15]; 0.351 (inactive) in assay [16]; 0.571 (inactive) in assay [17]; 0.534 (inactive) in [18]; 0.395 in assay [19]. For the same molecule, the composite z-score in assay [14] was 0.824 (inactive); in assay [20], -0.0726.

For `Cc1ccc(S[C@]2(C(=O)NC3CC3)CC(=O)N(Cc3cc(C(F)(F)F)cc(C(F)(F)F)c3)[C@@H]2c2ccc(CO)cc2I)cc1`, the z-score in assay [1] was -0.155; in [2] it was -0.136; in [3] it was 0.311; in [4], -2.53; in assay [5] it was -1.81; in assay [6], -0.9. Besides, the z-score in [7] was -0.373 (inactive); in [8], -0.921; in assay [9], -2.03; in [10], 0.851 (inactive); in [11], 0.411; in [12], -5.11 (inactive). The z-score in assay [13] is -2.78 (inactive); in assay [15] it was 0.944 (inactive); in [16], -1.6 (inactive); in assay [17] it was 0.0621 (inactive); in [18] it was 0.108 (inactive); in assay [19] it was -2.23. The composite z-score was -3.55 (inactive) in [14] and 0.723 in assay [20].

With `COc1cc2c(cc1O)C(C1CC1)N(Cc1ccc([N+](=O)[O-])o1)CC2` (stereo not given), the z-score is -0.37 in assay [1]; 0.393 in assay [2]; -0.181 in [3]; -0.201 in assay [4]; 0.741 in assay [5]; -1.57 in [6]. For the same molecule, the z-score in assay [7] is -0.0836 (inactive); in [8], -0.748; in [9], 0.0309; in assay [10] it was 0.533 (inactive); in [11], -0.145; in assay [12], -1.49 (inactive). In addition, the z-score was -0.0144 (inactive) in [13]; 0.0898 (inactive) in assay [15]; -0.346 (inactive) in assay [16]; -0.698 (inactive) in [17]; -0.821 (inactive) in [18]; 0.211 in [19]. Besides, the composite z-score in [14] is -4.24 (inactive); in [20], 0.234.

For the molecule `COCCOC(=O)N1C(=O)[C@@]2(c3cc(C#Cc4ccc(OC)cc4)ccc31)[C@H](c1ccc(OCCO)cc1)N1[C@H](c3ccccc3)[C@H](c3ccccc3)OC(=O)[C@H]1[C@@H]2C(=O)N1CCCCCCC1`, the z-score in [1] is 0.571; in [2] it was 1.96; in assay [3], 0.856; in assay [4] it was -0.0692; in assay [5], 0.81; in assay [6] it was -0.16. In addition, the z-score is -2.31 (inactive) in [7]; -0.684 in [8]; -1 in [9]; -0.436 (inactive) in assay [10]; -0.266 in assay [11]; 0.376 (inactive) in [12]. The z-score in assay [13] is 0.699 (inactive); in [15], 2.17 (inactive); in assay [16], 0.277 (inactive); in [17], 0.0117 (inactive); in assay [18], 1.19 (inactive); in assay [19] it was 0.746. In addition, the composite z-score in assay [14] was -1.31 (inactive); in [20], 0.0162.

As to `CCC[C@@H]1C=C(C(=O)OCC)[C@H](c2ccccc2)N1S(=O)(=O)c1ccc(C)cc1`, the z-score in [1] was -1.78; in assay [2] it was -0.937; in assay [3], -2.37; in assay [4], -1.19; in assay [5] it was -2.96; in assay [6], 3.86. Besides, the z-score in assay [7] was 0.437 (inactive); in [8], -0.756; in assay [9], -0.65; in assay [10] it was 1.8 (inactive); in [11], -0.197; in [12], 1.53 (inactive). For the same molecule, the z-score in [13] was -0.37 (inactive); in assay [15], 0.0362 (inactive); in assay [16] it was 1.84 (inactive); in assay [17], -0.213 (inactive); in assay [18] it was 0.0062 (inactive); in [19], -1.89. Also, the composite z-score is -0.0973 (inactive) in assay [14] and -0.0696 in [20].

As for `CN(C)CCCNC(=O)[C@@H]1c2ccccc2C(=O)N(C2Cc3ccccc3C2)[C@H]1c1ccc(CO)cc1`, the z-score was 1.61 in assay [1]; 0.121 in assay [2]; 1.99 in [3]; -0.233 in [4]; -1.28 in assay [5]; 3.81 in assay [6]. Also, the z-score in [7] was 0.571 (inactive); in assay [8], -0.066; in assay [9] it was -0.311; in assay [10], 0.267 (inactive); in assay [11] it was -0.785; in assay [12], -0.944 (inactive). The z-score in assay [13] was 0.0257 (inactive); in assay [15], 0.444 (inactive); in [16], -0.632 (inactive); in assay [17] it was 0.615 (inactive); in [18], 0.597 (inactive); in [19], 0.461. For the same molecule, the composite z-score is -0.487 (inactive) in assay [14] and 0.0345 in assay [20].

For the molecule `O=C1C2C=CC(C(O)c3ccc([N+](=O)[O-])cc3)N(Nc3ccccc3)C2C(=O)N1c1ccccc1` (stereo not given), the z-score in assay [1] was -0.121; in assay [2] it was -1.38; in [3], 0.761; in assay [4] it was 0.323; in [5], -0.423; in [6] it was -2.59. Moreover, the z-score in [7] is -0.886 (inactive); in [8], -1.01; in assay [9], -1.55; in assay [10] it was -0.0448 (inactive); in assay [11], -0.849; in [12] it was -2.61 (inactive). In addition, the z-score in assay [13] is -0.952 (inactive); in [15], 0.791 (inactive); in assay [16] it was -0.453 (inactive); in assay [17] it was -0.46 (inactive); in [18], -0.253 (inactive); in assay [19], -1.81. Further, the results for the composite z-score in assay [14] and in assay [20] were -1.03 (inactive) and -0.0085, respectively.
